The supplement of paper PMC6555819

Each sequence was assayed on VDR:RXRa (NR concentration 270 nM, RXRa partner concentration 90 nM) (assay: PBM binding z-score (relative to random genomic background probes); higher = stronger binding; sequences stand for … in GC…GCGATTGACAGCGTAGAATGAAGG).
Procedure: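 Protein-binding microarray (Agilent 4x180K custom design, double-stranded 60-nt probes: 5' GC cap, 34-nt variable region, 24-nt constant primer region; full probe sequence given). Purified or IVT nuclear receptor:RXRα heterodimers (3:1 NR:RXRα, mostly 270:90 nM) or homodimers were incubated for 1 h in PBS with 2% milk and no ligand, then detected with Alexa488 antibodies. Fluorescence from o1-orientation probes (~5 replicates averaged) was converted to z-scores against 500 random hg19 background probes. Variable regions are seed direct-repeat (DR0–DR5) sites, all their single-nucleotide variants and half-site ablations.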

Row | Sequence | PBM binding z-score
1 | CAATCTAGGTCAAGGTCAAAGTCGGTTTGTGCCA | 4.97
2 | GGAAAGAGGGCAAAGTTGATAGCATCTGTCGACG | 1.53
3 | TCTCGGAGGACACGCAAGGTCAGAGCTCGACATC | 2.45
4 | TCGAGTAGGTTAGAGGCATTCAGAATGGCGTCGA | -0.327
5 | GCTAGTTGGTCACTAAAAGGTCACACACCGGTCG | 4.17
6 | TCTTGTAGATCAGAGGTTAAGAAAGCCGAAGCCT | 0.673
7 | CCTAGCAGGCCAATCTGGGTCAATCAAGGCTTGA | 0.445
8 | ATCGAAAGGTCGAGGTGAGTGTAGAGAAAGGGAA | 3.21
9 | TTTGCTAGGTCAACGATGGTCAGCTAATCTGCTA | 1.9
10 | TCTATTAGGTGAAGGGCAACCGACGAGTCCGTTT | 0.783
11 | TGTCAAAGTTCAAAGGTAACGTAAGTATCCACAC | 5.1
12 | GCATATAGGTAAAACAAGGTGAAAGTCCGATTGT | 0.401
13 | ACTTACGGGTCAACGAGGTTAGAGCACGCGTATA | 7.15
14 | TATACAGGGTCAAAGGCCTGAGTACGAATGTCGA | 4.53
15 | CCTATTAGTTGACCGTAAGGGCAACCGAAGCTCG | 0.821
16 | CACCCTAGGTCAGGGCCAGTATAGGAGGAACGTT | 0.555
17 | CAAACTAGGTCACGAAGGGTCAAAGTCGAATGAC | 6.99
18 | CAAACTAGGTCAGAGAGGTCAAAGTCCGTGCGTA | 7.57
19 | CCTCGGAGGACAGAAGGCCAGAGCTGTCCGCTTT | -0.762
20 | CGAACTAGGTCAAGGAAAGTGAATCTCCGCACGC | 1.02

Row | Sequence | PBM binding z-score
21 | CCTTACGGCTCAAGGTTATAGCACGGGTGGTACG | 0.122
22 | CCGTCTGGGGCATAAGGTTACCATAAGCCAGCCC | 0.256
23 | GCGACTGGTGCAAAGCAGGTTACCATAAGGTTGG | -0.134
24 | GCTAGTTGGTCCGTAAAAGGTCACACACCGGTCG | 3.97
25 | CAGCCTAGGTCAAGGCCAGTATAGGAGGAACGTT | 1.3
26 | ATCTCTAGGTAAGACTCAGTTGAGTGAAGAACGC | -0.0518
27 | CGAACTAGGTCATTGACAGGACAGTGTATAGTAA | 2.05
28 | CATAGCAGGCCAATCTGGGTCACTCAAGGCTTGA | 0.95
29 | CCAGACAGGTGAAAGGTGACTCAGTCTGGTACGC | 1.3
30 | TATACAGGGTCAAAGGCCAGAGTACGAATGTCGA | 4.8
31 | TTTCCAAGGTGAAGGTCGTTGATCCCTCTGTAGA | 1.45
32 | TAGCCTAGGTCATTGGGCCAGTAGAGTACGCATC | 2.26
33 | GGAACGAGGGCAAAGTTGATACCATCTGTCGACG | 1.48
34 | TGGCCTAGGTCATTCAGGGGCCAGTATAGAAAGC | 2.79
35 | CAGACTGGGGCAGAAAGGTTACCATACCATCCGG | 1.44
36 | TCGTGTAGATCAATAGAGGTTAAGAAAGTGCGCT | 1.83
37 | TCATATAGGTATATGCTAGGTGAAAGTCCGATCT | 0.832
38 | CGTCAAAGTTAAACTAAGGTAACGTAAAGCACGC | 0.371
39 | TATACAGGGTCAAAGGCCACAGTACGAATGTCGA | 5.15
40 | AGAACGAGGGCAAGGAGTTGATAGCACGGGTGGC | 3.32
